# TR-FRET SRC-2 ct = flags TR-FRET format artefacts in PPARgamma SRC-2 recruitment agonist screen. TR-FRET artefact counter-screen; active compounds read high. TR-FRET ratio at 8 µM. 200,000 compounds, 0.4% hits. AID 1049
# SRC1 TRFRET art = TR-FRET artefact, counter-screen to PPARgamma/SRC-1 agonist assay; AID 1051; 99,000 compounds, 0.34% hits; TR-FRET detection artefact counter-screen, emission ratio; active compounds read high; TR-FRET ratio at 8 µM; in the data active = TR-FRET ratio above about 2300
# PPARg SRC3 recr = agonists of human PPARgamma SRC-3 coactivator recruitment | P37231 | biochemical PPARgamma/SRC-3 coactivator recruitment assay | activation, % at 8 µM | 200,000 compounds, 0.26% hits | AID 731; in the data active = activation above about 23%;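 also: 0% = DMSO and 100% = reference agonist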
# Target sequence (P37231 whole entry, looked up): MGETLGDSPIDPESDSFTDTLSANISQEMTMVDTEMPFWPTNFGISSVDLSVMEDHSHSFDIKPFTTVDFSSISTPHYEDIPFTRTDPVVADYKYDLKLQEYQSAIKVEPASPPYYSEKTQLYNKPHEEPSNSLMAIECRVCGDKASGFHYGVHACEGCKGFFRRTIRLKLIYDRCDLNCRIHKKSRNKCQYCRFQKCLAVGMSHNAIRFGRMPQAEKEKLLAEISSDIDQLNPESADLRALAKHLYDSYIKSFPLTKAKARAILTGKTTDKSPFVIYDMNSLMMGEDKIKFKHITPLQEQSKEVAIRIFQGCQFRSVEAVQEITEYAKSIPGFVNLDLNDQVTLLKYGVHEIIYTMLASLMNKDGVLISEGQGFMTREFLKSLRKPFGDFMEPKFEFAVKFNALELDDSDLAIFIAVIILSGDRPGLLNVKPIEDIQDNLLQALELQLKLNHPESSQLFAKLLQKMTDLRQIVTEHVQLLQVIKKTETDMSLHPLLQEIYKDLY
# PPARg SRC1 recr = agonists of human PPARgamma SRC-1 coactivator recruitment; P37231; PPARgamma-SRC-1 coactivator recruitment biochemical assay; activation, % at 8 µM; 200,000 compounds, 0.41% hits; in the data active = activation above about 19%;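 also: 0% = DMSO and 100% = reference agonist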
# SRC3 TRFRET art = flags TR-FRET format artefacts in PPARgamma SRC-3 recruitment agonist screen; TR-FRET artefact counter-screen, PPARgamma/SRC-3 format; active compounds read high; TR-FRET ratio at 8 µM; 99,000 compounds, 0.39% hits; AID 1048
# PPARg SRC-2 ag = agonists of SRC-2 recruitment by human PPARgamma | P37231 | PPARgamma LBD-SRC-2 recruitment, biochemical | activation, % at 8 µM | 200,000 compounds, 0.34% hits | AID 1032; in the data active = activation above about 22%;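 also: 0% = vehicle and 100% = reference agonist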
# The depositor's hits bear a star; . = not tested or not shown. In the library only some 0.9% were active in any assay of this set; here they are far more common. Rule as the data show it, unless noted: active = TR-FRET ratio above about 2000; inactive = the rest.
SMILES,TR-FRET SRC-2 ct,SRC1 TRFRET art,PPARg SRC3 recr,PPARg SRC1 recr,SRC3 TRFRET art,PPARg SRC-2 ag
COc1ccc(C(Nc2ccc(S(=O)(=O)NCC3CCCO3)cc2)C(=O)NC(C)(C)C)cc1OC (configuration not stated),1680,1866,4.4,0.2,1680,2.7
CC(C)c1ccc(C2CC(c3ccc(Br)cc3)=NN2C(N)=S)cc1 (configuration not stated),1708,2207,7.9,5.9,1878,6.5
COc1cc(-c2nc(-c3ccc(Br)o3)no2)cc(OC)c1OC,1695,.,-6.1,10.4,.,12.8
CN(C)c1ccc(N/C=C/C(=O)c2ccccc2)cc1,1663,.,20.8,8.7,.,12.8
c1csc(CNc2ccc3c(c2)OCCO3)c1,1372,1796,3.5,-2.8,1463,12.5
O=C(Nc1ccc2ccccc2c1)c1cn(-c2ccccc2)nc1-c1cccs1,2107*,.,14.5,10.8,.,8.5
Cc1nc2cc(C(=O)O)ccc2n1-c1ccc(F)cc1F,1608,.,5.9,0.2,.,5.7
CCn1c(=O)n(CCOC)c(=O)c2c3c(sc21)CCCC3,1709,.,-2.8,4.7,.,2.8
COC(=O)c1ccccc1NC(=S)N(Cc1ccc2c(c1)OCO2)Cc1cc2ccc(OC)cc2[nH]c1=O,1721,1854,-1.4,-4.7,2123*,13.2
CCOC(=O)Cc1nnc(NC(=O)CSc2nnc3c4ccccc4n(C)c3n2)s1,1369,.,-6.2,-3.8,.,3.7
CCN(CC)C(=O)c1cc(C(C)(C)C)c(O)c(C(C)(C)C)c1,1433,1411,2.4,-7.3,1502,0.8
O=C1CCCN1CCC1CCN(C(=S)Nc2ccc(F)cc2)CC1,1700,.,14.6,-1.0,.,22.0*
CCCOC1(NC(=O)c2ccccc2)C(C)=CC(=O)C=C1C,1425,.,-0.2,-2.8,.,5.5
COc1ccc(CC(C(=O)Nc2cccc(F)c2)c2nn[nH]n2)c(OC)c1 (configuration not stated),1441,.,8.7,3.4,.,5.9
O=C(c1ccccc1)c1ccc2nc(-c3ccc(NC(=O)c4ccccc4Br)cc3)[nH]c2c1,2003*,.,7.8,8.6,.,-0.5
COC(=O)C(Cc1ccc(O)cc1)NC(=O)C(CC(=O)OC(C)(C)C)NC(=O)OC(C)(C)C (configuration not stated),1622,1876,-7.2,12.3,1682,9.3
CC(=O)Cc1nsc(NC(=O)c2cc(-c3ccccc3Cl)oc2C)n1,1519,.,-7.8,-3.9,.,-2.5
Fc1ccc(-c2n[nH]c(=S)n2-c2ccc3c(c2)OCCO3)cc1,1992*,2494*,19.9,18.8,2239*,18.8
N#Cc1ccccc1NC(=O)c1ccccc1OCC(=O)Nc1ccc2c(c1)oc1ccccc12,2662*,.,5.4,3.0,.,12.5
CCOC(=O)c1sc(NC(=O)CSc2nnnn2-c2ccc(C)c(C)c2)nc1C,4861*,.,-6.4,-1.9,.,155.9*
O=C(NCc1ccco1)c1c2c(nc3ccccc13)CCC2,1431,1760,-3.5,6.5,1542,2.3
Cc1cc(C)nc(NC(=O)c2cc(-c3ccc(C)s3)nc3ccccc23)c1,1841,2309,3.0,6.9,2323*,5.0
COc1cc(OC)cc(-c2nnc(SCC(=O)N(Cc3ccccc3)C(C)(C)C)o2)c1,1712,.,5.0,16.9,.,22.5*
CCOC(=O)CC(=O)CSc1nc(-c2ccccc2)cc(-c2ccccc2)c1C#N,2021*,2069,8.1,10.2,2399*,11.6
COc1ccc(N2CCC(CNC(=O)Nc3ccccc3)C2)cc1 (configuration not stated),1624,.,8.5,6.0,.,23.6*
SMILES,TR-FRET SRC-2 ct,SRC1 TRFRET art,PPARg SRC3 recr,PPARg SRC1 recr,SRC3 TRFRET art,PPARg SRC-2 ag
O=C(NCc1nc2ccccc2[nH]1)c1ccc(S(=O)(=O)N2CCOCC2)cc1,1535,.,1.2,3.3,.,5.5
O=C(COC(=O)c1cccc(S(=O)(=O)N2CCc3ccccc32)c1)Nc1ncc(Cl)cc1Cl,1556,2003,8.4,5.7,1463,3.3
O=S(=O)(c1ccc(N2CCN(S(=O)(=O)c3ccc4c(c3)OCCO4)CC2)nc1)N1CCCC1,2273*,.,34.3*,17.9,.,11.9
CCSc1oc(-c2ccccc2)nc1S(=O)(=O)c1ccccc1,1802,.,10.1,0.3,.,14.5
CC(C)CCNC(=O)NC(=O)COC(=O)/C=C/c1cnc2ccccc2n1,2705*,.,0.6,10.5,.,63.5*
O=C(C1=C(O)C(=O)N(CC2CCCO2)C1c1cccnc1)c1ccco1 (configuration not stated),1600,.,7.0,2.7,.,2.8
S=c1[nH]c2ccc(Cl)cc2[nH]1,1677,.,5.2,5.0,.,23.6*
CCOC(=O)c1cc(C(=O)OCC)c(=O)[nH]c1N1CCCC1,1339,1548,-0.6,-9.9,1540,-8.7
CCOc1ccc(NC(=S)NC(C)C(c2ccccc2)N2CCN(C)CC2)cc1 (configuration not stated),1416,1662,2.4,8.2,1519,2.5
COc1ccc(OCC(=O)Nc2cccc3cccnc23)cc1,1763,2429*,7.7,1.5,1536,10.8
CCOc1ccc(/C=C/C(=O)CCC(=O)O)cc1,1519,1550,1.4,-2.5,1664,-0.7
CC(=O)N1CCN(c2ccc(NC(=O)/C=C/c3ccccc3)cc2)CC1,1649,2020,5.3,8.9,1652,24.0*
Cc1ccc(C)c(SCC(=O)NCc2ccco2)c1,1634,.,-0.1,-2.0,.,10.6
S=c1nc(SCc2ccccc2)[nH]c2ccccc12,2041*,2318*,14.6,-2.0,2007,21.2
NC(=O)C1CCN(CCC(=O)Nc2ccc3c(c2)CCC3)CC1,1792,.,-0.2,2.0,.,20.7
COc1ccc(NC(=O)COC(=O)c2ccc(F)cc2F)cc1,1971*,1852,12.2,11.4,1571,5.8
O=C(Nc1ccc2c(c1)OCCO2)c1cc2sccc2n1Cc1ccccc1,1989*,.,1.5,3.7,.,7.4
CSc1nc2ccc3nc(NC(=O)c4ccc(Cl)s4)sc3c2s1,1620,.,2.5,12.9,.,-1.1
C=CCNC(=S)Nc1ccc2nsnc2c1,1662,2407*,9.6,6.0,1866,7.0
CCC1CCCCN1C(=O)CSc1nc(N)cc(N)n1 (configuration not stated),1990*,1816,1.3,0.0,1654,0.3
COc1ccccc1C(=O)Nc1cccnc1,1551,1929,3.5,5.7,1667,9.7
COc1cc(-c2nnc(SCC(=O)N3c4ccccc4Sc4ccccc43)o2)cc(OC)c1OC,1583,.,6.8,1.5,.,-2.8
CSc1nc(-c2ccccc2)nc2[nH]ccc(=O)c12,1581,.,0.5,8.1,.,-1.5
O=c1c(-c2ccccc2)[n+]([O-])c2ccccc2n1O,1580,.,12.8,-1.4,.,8.7
O=C1Cc2cc(CCN3CCN(c4nsc5ccccc45)CC3)c(Cl)cc2N1,1522,1812,-1.1,3.1,1480,2.7

# Bioassay records: PubChem, The Scripps Research Institute Molecular Screening Center
